The structures appear in SMILES notation. Calls of active or inactive are those of the source. Rule for the calls: active = hit-call score of the fitted dose curve at least 0.9, where 1 is the maximum; inactive = score below 0.9.

Read-out in the experiment: Pyruvate Dehydrogenase Kinase 4 (PDK4), PDK4 (gene 5166)
Kind of experiment: LTEA_HepaRG_PDK4: Life Technologies and Expression Analysis (LTEA) Assay for Pyruvate Dehydrogenase Kinase 4 (PDK4) using HepaRG (AID 2283525). Particulars: mRNA level, 48 h; actives raise or lower the signal. As to the method:
LTEA_HepaRG is a cell based, multiplexed-readout assay that uses HepaRG, a human liver cell line, with measurements taken at 48 hours after chemical dosing on a 96-well plate.LTEA_HepaRG_PDK4 is one of 102 assay component(s) measured in the LTEA HepaRG cell culture assay. It is a marker of Diseases associated with PDK4 including Platelet Glycoprotein Iv Deficiency and Diabetes Mellitus, Noninsulin-Dependent.Data from the assay component LTEA_HepaRG_PDK4 was analyzed into 1 endpoint. This assay endpoint, LTEA_HepaRG_PDK4, was analyzed with bidirectional fitting relative to DMSO as the negative control and baseline of activity. Using a type of inducible reporter, measures of mRNA induction for gain or loss-of-signal activity can be used to understand regulation of transcription factor activity. To generalize the intended target to other relatable targets, this assay endpoint is annotated to the kinase intended target family, where the subfamily is serine/threonine kinase.
A total of 1060 chemcials from the ToxCast library were tested in eight-point concentration-response experiments. Cell culture and cytotoxicity assays were conducted at Thermo Fisher Scientific's Custom Services facility (Madison, WI). A single lot of human HepaRG cells (Thermo Fisher Scientific, Frederick, MD) was used for the cell culture experiments. 96-well format collagen type I coated plates of human HepaRG cells were prepared using established methods. Briefly, cryopreserved HepaRG cells were thawed, plated at a density of approximately 100,000 cells/well in HepaRG Thaw, Plate, and General Purpose media (HPRG770, Thermo Fisher Scientific), and incubated for 48 hours. 0.5% DMSO was selected as vehicle control to balance the requisite need of DMSO in HepaRG cultures to maintain differentiation (for example, baseline metabolism, proportions of hepatocytes vs. cholangiocytes), while enabling further hepatic receptor pathway activation (for example, PXR and CAR) in response to chemical exposure. 48 hours after plating, the culture medium was replaced with HepaRG Serum-Free Incudtion Media. Cells were exposed to each test chemical in duplicate and maintained in CO2 incubators for another 48 hours. Chemical plates were thawed to room temperature and 200x concentrations of treatment groups were prepared. 8-point conentration-reponse curves were made with the highest exposure at 100 uM, followed by half-log dilutions, all in 0.5% DMSO. Each test plate contained variouse controls, induction positive controls (1mM phenobarbital), cytotoxicity positive controls ([…] aflatoxin B1), vehicle controls (0.5% DMSO), and total lysis controls (0.5% DMSO). Cell morphology images were taken using an Essen IncuCyte FLR automated microscope, with six 96-well plates imaged in about 24 minutes. Images were captured and exported and JPEG files. Spent culture media was transfered to black-well plates for the LDH assay, and remaining media was sorted at -80 C for later use. Cells were treated with RLT buffer and frozen until shipped for gene expression analysis. Total RNA was isolated from the cell suspension in 75 uL of Buffer RLT (Qiagen, Germantown, MD 20874) by Quintiles/Expression Analysis (Durham, NC) using a custom isolation procedure. Total RNA from each plate well was transferred to a preamplification plate. Fluidigm's 96.96 Dynamic ArrayTM (Fluidigm, Amsterdam, the Netherlands) technology was used for gene expression analyses by quantitative reverse transcription polymerase chain reaction (qRT-PCR, performed by Quintiles/Expression Analysis, Durham, NC)89. Standard TaqManTM Assays (Applied Biosystems/ThermoFisher Scientific, Foster City, CA) were used to assess the expression of 93 genes selected based on their selectivity and sensitivity to important hepatic receptors known to be modulated by environmental chemicals; importance in human hepatocyte functionality; and hepatotoxicity. […]
On to `CC[C@@H]1C[C@H](N(Cc2cc(C(F)(F)F)cc(C(F)(F)F)c2)C(C)=O)c2cc(C(F)(F)F)ccc2N1C(=O)OC(C)C`, for which the result was inactive.

As usually defined, the AC50 is the midpoint of the concentration-response curve, whichever way the signal moves. On to `CC(C)(c1cc(Br)c(O)c(Br)c1)c1cc(Br)c(O)c(Br)c1`, for which the AC50 was 88.9 µM (active).

As for `Cc1ncc(CO)c(CO)c1O`, the compound was called inactive.

For the compound `CN(C[C@@H](CC[N+]12CCC(C3CCCCC3)(CC1)CC2)c1ccc(Cl)c(Cl)c1)C(=O)c1cc(C(F)(F)F)cc(C(F)(F)F)c1`, the AC50 is 82.4 µM (active).

On to `CCCCOC(=O)CC(CC(=O)OCCCC)(OC(C)=O)C(=O)OCCCC`, for which the compound was called inactive.

`CCCCCCCCOC(=O)c1cc(O)c(O)c(O)c1`: the outcome was inactive.

As for `CCCCCc1ccc(N)cc1`, the call was inactive.

Turning to `COc1cc(C(=O)NC2CCN(C)CC2)ccc1Nc1ncc2c(n1)N(C1CCCC1)CC(F)(F)C(=O)N2C`, the AC50 is 22.2 µM (active).

For `CCN(Cc1cccnc1)C(=O)c1cccc(Cl)c1[C@]1(C)C(=O)N(Cc2ccc(OC)cc2OC)c2ccc(Cl)cc21`, the AC50 was 22.3 µM (active).

For the compound `CCCCCCCCN(C)CCCCCCCC`, the compound was called inactive.

As for `CCCCCCCCOc1ccc(C(=O)c2ccccc2)c(O)c1`, the result was inactive.

As to `O=CCCCC=O`, the outcome was inactive.

In the case of `O=C=NCCCCCCN=C=O`, the call was inactive.

Turning to `CN(C)c1ccc(C(=C2C=CC(=[N+](C)C)C=C2)c2ccc(N(C)C)cc2)cc1`, the AC50 was 32.4 µM (active).

Regarding `CCCCOC(=O)c1ccc(O)cc1`, the outcome was inactive.

Consider `CN1C(=O)CC[C@H]1c1cccnc1`, for which the call was inactive.

Consider `O=c1[nH]sc2ccccc12`, for which the outcome was inactive.

On to `Cc1cc2c(cc1C(F)(F)F)N(C(=O)Nc1ccc(Oc3cccnc3C)nc1)CC2`, for which the result was inactive.

On to `COc1cccc([C@H](O)C2CCN(CCc3ccc(F)cc3)CC2)c1OC`, for which the compound was called inactive.

On to `O=C(OCCCCCCOC(=O)c1ccccc1)c1ccccc1`, for which the call was inactive.

On to `Cc1oc2c(NC(=O)c3c(Cl)cccc3Cl)cccc2c1C(C)(C)O`, for which the AC50 was 14.9 µM (active).

On to `NC(=O)c1nc(-c2cccc(-c3cc(F)ccc3OCC(F)(F)C(F)(F)F)c2)n[nH]1`, for which the outcome was inactive.

For the compound `CCCOC(=O)c1cc(O)c(O)c(O)c1`, the AC50 was 31.4 µM (active).

On to `O=C(O)Cn1c(=O)n(Cc2ccc(Br)cc2F)c(=O)c2ccc(Cl)cc21`, for which the AC50 is 38.8 µM (active).

In the case of `CC(C)(C)c1cc(/C=C2\SC(N)=NC2=O)cc(C(C)(C)C)c1O`, the AC50 is 12.4 µM (active).

As for `Cc1cc(F)ccc1-c1cc(N2CC[C@@H](O)[C@H]2CO)ncc1N(C)C(=O)C(C)(C)c1cc(C(F)(F)F)cc(C(F)(F)F)c1`, the call was inactive.

Regarding `NCc1cccc(C2CCN(C(=O)c3ccc(C#Cc4ccccc4F)o3)CC2)c1`, the AC50 is 64.9 µM (active).

For the compound `O=c1c(-c2ccc(O)cc2)coc2cc(O)cc(O)c12`, the result was inactive.

For the compound `c1ccc2ccccc2c1`, the compound was called inactive.

As to `c1ccc(C[n+]2cccc3ccccc32)cc1`, the AC50 was 31 µM (active).

Take `CCOC(=O)O[C@H](C)OC(=O)c1ccc2c(c1)cc(C(=O)NC1CCN(C(C)C)CC1)n2Cc1cc(-c2ccc(Cl)s2)on1`: the call was inactive.

For `Cc1ccc2oc(CN(Cc3ccccc3)C(=O)Nc3c(F)cc(F)cc3F)c(-c3ccc(Cl)cc3)c2c1`, the result was inactive.

For the compound `O=C1O[C@H]([C@@H](O)CO)C(O)=C1O`, the outcome was inactive.

Turning to `CC1=CC(=O)/C(=C(/C)O)C(=O)O1`, the compound was classed as inactive.

In the case of `Cc1occc1C(=O)Nc1ccc(C(=O)N2CCC(F)(F)/C(=C\C(=O)N3CCC(N4CCCCC4)CC3)c3ccccc32)cc1`, the AC50 is 50.3 µM (active).

As for `CCCCCCCCCCCCO`, the call was inactive.

With `CCN(Cc1cccc(S(=O)(=O)O)c1)c1ccc(C(=C2C=CC(=[N+](CC)Cc3cccc(S(=O)(=O)O)c3)C=C2)c2ccccc2S(=O)(=O)[O-])cc1`, the compound was classed as inactive.

For `OC12N=C(c3ccccc3)SC1Cc1cc(Cl)ccc12` (stereo not given), the half-maximal activity concentration (AC50) was 8.96 µM (active).

Consider `Cc1c2ccccc2c(C)c2c1ccc1ccccc12`, for which the AC50 was 56.6 µM (active).

Turning to `CCCCCCCCCCCC[N+](C)(C)C`, the AC50 is 75.6 µM (active).
